KAT2A inh – GCN5L2 (KAT2A) acetyltransferase inhibition; Q92830; GCN5L2 HAT assay, ThioGlo1 CoA-SH fluorescence; Potency, µM (series often up to 58.9 µM), for the others: at the top dose activity change, negative = inhibition, most hits filed as inhibitors; 0.21% of 390,000 active; AID 504327
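Enzyme at 20nM final was mixed with library compounds for 15 min at room temperature. Peptide H3(1-25) at 75uM, acetyl-CoA at 70uM and ThioGlo1 at 50uM were then added. Plates were read immediately and after 20 min (Ex340nm/Em540nm).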
VDR inhibitor – vitamin D3 receptor (human) inhibition | P11473 | AID 504847 | 0.93% of 400,000 active | Potency, µM, for inactives: max response, negative = inhibition, usual class: inhibitors | VDR-SRC2-3 peptide fluorescence polarization, 2 h
Target sequence (P11473 whole entry, looked up): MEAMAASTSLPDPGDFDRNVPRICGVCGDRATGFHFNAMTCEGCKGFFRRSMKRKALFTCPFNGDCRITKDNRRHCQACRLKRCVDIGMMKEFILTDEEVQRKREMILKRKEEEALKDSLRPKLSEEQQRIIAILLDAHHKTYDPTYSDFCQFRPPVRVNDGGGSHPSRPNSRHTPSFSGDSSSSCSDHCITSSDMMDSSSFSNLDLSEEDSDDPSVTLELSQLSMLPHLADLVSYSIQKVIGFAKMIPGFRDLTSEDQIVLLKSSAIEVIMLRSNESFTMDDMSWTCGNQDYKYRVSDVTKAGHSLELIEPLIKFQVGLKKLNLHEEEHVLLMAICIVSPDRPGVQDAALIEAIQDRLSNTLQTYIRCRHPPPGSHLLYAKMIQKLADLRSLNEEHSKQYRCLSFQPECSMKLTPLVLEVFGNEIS
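After 23 nl compound addition and a short centrifugation, plates sat for 2 hours at ambient temperature; polarization of fluorescence then indicated loss of VDR binding to peptide SRC2-3.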
ALOX12 inh – inhibitors of human 12S-lipoxygenase ALOX12; P18054; purified 12hLO, xylenol orange hydroperoxide absorbance; Potency, µM (doses to about 108 µM), inactives show top-dose activity change, negative = inhibition, most hits filed as inhibitors; 1.1% of 580,000 active; AID 1671190
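Purified human 12hLO at 150 nM in 25 mM Hepes, 0.01% Triton X-100, pH 7.0, preincubated 15 min at room temperature with compound. Reaction started with 40 uM arachidonic acid, 30 min at room temperature. Hydroperoxide measured by Fe-xylenol orange, 573/405 nm absorbance ratio.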
PLK1 PBD inh – inhibitors of human PLK1 polo-box domain binding | P53350 | Potency, µM, for inactives: max response, negative = inhibition, usual class: inhibitors | Plk1 PBD binding of FITC phosphopeptide, fluorescence polarization | 2.8% of 360,000 active; further: series mostly up to about 57 µM; nearly all actives have a fitted effect of over 65% in size
The depositor's hits bear a star; ? = inconclusive; nt = no result shown; [ ] = another dose, or the depositor's remark. In the library only some 3% were active in any assay of this set; here they are far more common. The call rests on the fitted dose curve; in most records, active means well fitted curve in the direction sought with a large enough effect; inconclusive means small, poorly fitted or top-dose-only effect, or another doubt; inactive means no such curve, though single readings can be large; an effect the other way counts as inactive or inconclusive. On the % scale 0 is the no-effect control and ±100 the full control effect; potency means the concentration at half of the fitted maximal effect.

SMILES | KAT2A inh | VDR inhibitor | ALOX12 inh | PLK1 PBD inh
Cc1ccc(CN2CCC[C@]3(N[C@H](c4ccccc4)[C@@H]4C(=O)N(C)C(=O)[C@@H]43)C2=O)cc1 | nt | nt | ? | 6%
NC(=NCc1ccccc1)NN=Cc1ccnc2ccccc12 | nt | nt | 13µM* | -18%
CCOc1ccc(NC(=O)C(C)Oc2ccc(F)cc2)c2cccnc12 (stereo not drawn) | nt | nt | 6% | nt
O=C(O)COc1ccccc1/C=N/Nc1ccc(S(=O)(=O)Nc2ccc(Cl)cc2)cc1[N+](=O)[O-] | ? | -25% | 32µM* | ?
CCN(CC)S(=O)(=O)c1ccc(C)c(N=CN(C)C)c1 | nt | nt | 34% | nt
O=C(Nc1ccc(S(=O)(=O)N2CCOCC2)cc1)c1cc([N+](=O)[O-])ccc1Cl | 0% | -12% | -11% | 1%
COc1ccccc1NC(=O)C(C/C=C(/C)Cl)C(C)=O (stereo not drawn) | 2% | 14% | 0% | 30µM*
COc1cc(NC(=O)C2CCCN2C(=O)C23CC4CC(CC(C4)C2)C3)cc(OC)c1OC (stereo not drawn) | nt | nt | 12% | nt
Cc1ccc(C(=O)CSc2ncn[nH]2)cc1 | ? | ? | 0% | 27µM*
COc1ccc(C(=O)Nc2nnc(-c3ccccc3)s2)cc1 | 2% | 14% | -5% | 5%
Cc1nc(-c2cccs2)c(CC(=O)N2CCc3ccccc3C2)s1 | nt | nt | 8.9µM* | nt
CCCCNc1nc(-c2ccc3c(c2)CC(=O)N3)cs1 | nt | nt | 32µM* | nt
CCCNCc1ccc(-c2ccc(Br)cc2)o1 | nt | nt | -29% | nt
CC(C)(C)c1nc2cc(NC(=O)CNC(=O)c3ccc(Br)o3)ccc2o1 | nt | nt | -25% | nt
CCOc1ccc(-c2noc(-c3nnn(-c4cc(C)ccc4C)c3N)n2)cc1 | nt | nt | -27% | nt
O=C(CCCc1ccccc1)Nc1ccccc1[N+](=O)[O-] | -8% | 20µM* | -17% | 3.4µM*
OC(CN1CCNCC1)Cn1c2ccc(Br)cc2c2cc(Br)ccc21 (stereo not drawn) | nt | nt | 28µM* | nt
CC1(C)CC[C@]2(C(=O)n3ccnc3)CC[C@]3(C)[C@H](C(=O)C=C4[C@@]5(C)C=C(C#N)C(=O)C(C)(C)[C@@H]5CC[C@]43C)[C@@H]2C1 | nt | 45µM* | ? | 1.7µM*
CN(CC(=O)Nc1c(Cl)cccc1Cl)C(=O)Cc1ccc2c(c1)CCC2 | -5% | ? | ? | 15µM*
Cc1nn(-c2ccccc2)c(N2CCCC2)c1/C=N/NC(=S)Nc1ccccc1C(F)(F)F | -2% | -6% | 35µM* | -2%
CCOC(=O)c1c(NC(=S)NC)sc2c1CC(C)(C)SC2 | 16% | ? | ? | 24µM*
O=C(c1cccc(F)c1)N1CCC[C@@]2(CCN(c3cccc(-c4ccccc4)c3)C2)C1 | -14% | 45µM* | 1%[57.4 µM] | nt
COc1ccccc1OCC(=O)NCC1CCCN(C(=O)c2ccccc2C(C)=O)C1 (stereo not drawn) | ? | -4% | 5% | 1%
CCc1c(C)sc(NC(=O)c2noc(C)c2[N+](=O)[O-])c1C#N | -20% | ? | ? | 34µM*
COc1ccc2oc(C(=O)N3CCC(C(=O)Nc4ccc5c(c4)OCO5)CC3)c(C)c2c1 | nt | nt | 8% | nt
SMILES | KAT2A inh | VDR inhibitor | ALOX12 inh | PLK1 PBD inh
Cc1ccc(C)c(NC(=O)CCc2ccc(S(=O)(=O)NC3CCCCC3)cc2)c1 | -5% | -8% | 0% | 6.7µM*
Cc1ccc(NC2(c3nnnn3-c3ccccc3C)CCCC2)cc1 | nt | nt | -29% | nt
COc1cc(OCc2ccccc2)ccc1CN1CC[C@@]2(O)CCNC[C@H]2C1 | nt | nt | 40% | nt
CC(C)c1noc(-c2cn(C3CCCN(C(=O)c4ccccc4)C3)nn2)n1 (stereo not drawn) | nt | nt | 12% | nt
O=C(O)c1ccccc1Nc1ccccc1C(=O)O | -15% | -5% | -11% | -8%
CCC(C)Sc1nnc(CSc2nc(C)cc(C)n2)n1C (stereo not drawn) | -2% | -22% | -2% | -5%
COC(=O)c1cn(C(=O)c2ccc(C)c(C)c2)c2ccccc12 | -6% | 17% | 21% | 6%
CCCCCCCCCCCCCCCC(O)C[N+](C)(C)CCO (stereo not drawn) | nt | 18% | 16µM* | -22%
COc1ccc(S(=O)(=O)Nc2nnc(Cc3ccc(OC)c(OC)c3)s2)cc1 | -4% | -4% | -2% | 27µM*
CC(C(=O)N(C)C1CCCCC1)N(C)CC(=O)Nc1ccc(Cl)cc1 (stereo not drawn) | nt | nt | -4% | nt
CN(C)C=NC(=O)c1ccc([N+](=O)[O-])c(CS(=O)(=O)c2ccc(Cl)cc2)c1 | -4% | 6% | -1% | -4%
Clc1ccc(CNC[C@H]2Cn3c(-c4ccccc4)cnc3CO2)cc1 | nt | nt | 25µM* | nt
CCc1nc2c(OCCC3CCCCC3)cccn2c1N(C)C(=O)c1ccc(C)cc1 | nt | nt | 45µM* | -11%
Cc1cc(O)c(C(C)C)cc1N=Cc1ccccc1[N+](=O)[O-] | nt | 32µM* | ? | -3%
COc1ccc(-n2cc(-c3ccc(Cl)cc3)[nH]c2=S)cc1 | 0% | -14% | -28% | -3%
O=C(CCc1nnc2ccc(N3CCC4(CC3)OCCO4)nn12)Nc1ccc(F)cc1 | -2% | ? | -2% | 13µM*
O=C(CCc1ncc(-c2c(F)cccc2F)o1)N1CCN(S(=O)(=O)c2ccccc2Cl)CC1 | nt | nt | 37% | nt
O=C(c1ccc(COc2ccc(F)cc2)o1)n1cccn1 | -7% | -2% | 398% | -12%
Cc1cccc(NC(=O)c2ccccc2O)c1C | 0% | 0% | -20% | -1%
CNCc1ccccc1Sc1cc(O)ccc1O | -13% | 35µM* | ? | 5.3µM*
Cc1cccc(NC(=O)CCc2ccccc2)c1 | -2% | 13% | -3% | -8%
O=S(=O)(Nc1cccc2c1CCCC2)c1ccccc1Cl | nt | nt | 131% | nt
CN(C)C(=O)CN1CCN(c2nc(-c3ccccc3)nc3ccccc23)CC1 | nt | nt | 7% | nt
CCOC(=O)C1=NOC2C3CC(C12)C1C(=O)N(CCc2ccc(OC)c(OC)c2)C(=O)C31 (stereo not drawn) | -9% | -11% | -15% | 27µM*
CCOc1cc(C)ccc1OCc1nnc(SCC(=O)NC2CCCCC2)n1C | nt | nt | 15% | nt
SMILES | KAT2A inh | VDR inhibitor | ALOX12 inh | PLK1 PBD inh
COc1ccc(CNC(=S)Nc2cc(C)ccc2C)cc1 | -6% | 22% | ? | ?
Cc1cccc(OCCN(C)Cc2cc(=O)oc3c(C)c(O)ccc23)c1 | nt | nt | 3% | nt
COc1ccc(C2=C/C(=C\c3ccc(OC(C)=O)cc3)C(=O)O2)cc1 | -2% | -14% | -17% | -10%
O=C(NCc1ccccc1)C(c1ccc(-c2ccccc2)cc1)n1c(=O)c(-c2ccco2)nc2ccccc21 (stereo not drawn) | nt | nt | 14µM* | ?
C=C(CN(C)C)C(=O)c1ccc2c(c1)OCO2 | nt | 79µM* | -25% | 15µM*
CC(C)(C)c1ccc(CN2N=Nc3ccccc3S2(=O)=O)cc1 | ? | 50µM* | ? | 13µM*
O=c1cc(CSc2nnc(COc3ccc(Cl)cc3)o2)c2ccccc2[nH]1 | -26% | 2% | 0% | -2%
CCOc1cc(/C=C2\SC(=S)N(N3CCOCC3)C2=O)ccc1O | -3% | -22% | 9% | -8%
COc1ccc(NS(=O)(=O)c2cccc(-c3n[nH]c(=S)n3Cc3ccccc3)c2)cc1 | -10% | -12% | 32µM* | -15%
Cc1ccc(/C=C/C(=O)OCC(=O)N2CC(=O)Nc3ccccc32)o1 | 3% | -24% | ? | 27µM*
COc1ccc(C(=O)NC(=S)NCc2ccco2)cc1Br | -11% | -16% | 22µM* | -22%
N#C/C(=N\Nc1ccc(S(=O)(=O)N2CCc3ccccc32)cc1)C(N)=S | -12% | ? | 16µM* | 27µM*

Compound activity deposited in PubChem BioAssay by National Center for Advancing Translational Sciences (NCATS).
